High-throughput results deposited in PubChem BioAssay by National Center for Advancing Translational Sciences (NCATS).
Shown are actives, neighbours in structure and some others; about 3.7% of the full set was active somewhere.
Tau ThT inhib = tau fibrillization inhibition (ThT binding); recombinant tau K18 P301L, heparin-induced fibrillization, ThT fluorescence; Potency, µM (top dose mostly 57.4 µM), for inactives: at the top dose activity, negative = inhibition, actives largely listed as inhibitors; AID 1460; actives 2.1% (n = 270,000); note: % is set by controls: 0 for no effect and ±100 for the full control effect; nearly all actives have a fitted effect of over 55% in size
Target sequence (P10636 561-689 P618L limits assumed): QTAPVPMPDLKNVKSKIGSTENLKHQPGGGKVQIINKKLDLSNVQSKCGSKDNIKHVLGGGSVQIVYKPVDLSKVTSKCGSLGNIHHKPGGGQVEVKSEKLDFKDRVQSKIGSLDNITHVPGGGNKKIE
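Tau K18 P301L fragment (15 uM unlabeled plus 0.24 uM Alexa 594-labeled) in 100 mM sodium acetate pH 7 with compound, fibrillization induced by 20 uM heparin for 6 hr at 37 C. Thioflavin T (30 uM) added, fluorescence read after 1 hr (ex 450, em 510 nm).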
Tau FP inhib = inhibitors of human tau fibril formation | P10636 | K18 P301L tau heparin fibrillization, Alexa594 FP, 6 h | Potency, µM (doses to about 57.7 µM), for the others: at the top dose activity, negative = inhibition, most hits filed as inhibitors | actives 0.39% (n = 280,000); note: % is set by controls: 0 for no effect and ±100 for the full control effect; nearly all actives have a fitted effect of over 55% in size
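Compound effects on tau fibrillization are measured by Alexa 594 fluorescence polarization (ex 555, em 632 nm). K18 P301L tau is used at 15 uM with 0.24 uM labeled tracer, and 20 uM heparin induces aggregation over 6 hr at 37 C.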
Tau fluor counter = counter-screen for tau fibril formation inhibitors; AID 1463; Potency, µM (titrated, usually from 57.7 µM), for inactives: top-dose activity change, negative = decrease; tau K18 P301L (four-repeat tau fragment) Alexa594 fluorescence, heparin fibrillization; actives 0.93% (n = 280,000); note: % is set by controls: 0 for no effect and ±100 for the full control effect; nearly all actives have a fitted effect of over 55% in size
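Human K18 P301L tau (15 uM unlabeled plus 0.24 uM Alexa 594-labeled, final) in 100 mM sodium acetate pH 7 was mixed with compound and 20 uM heparin and incubated 6 hr at 37 C.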
HTT ATP protect = cytoprotection in Huntington HTT-Q103 PC12 cell model; PC12 HTT-Q103 induced, cytoprotection, ATP luminescence, 40 h; Potency, µM (top dose mostly 56.4 µM), for inactives: cytoprotection (ATP increase), hits mostly activators; actives 0.14% (n = 230,000); AID 1471; note: % of control where 0% means no effect; nearly all actives have a fitted effect of over 45% in size
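Quantitative HTS on tebufenozide-induced (100 nM) PC12 cells expressing HTTQ103 exon 1–GFP; compounds tested as a concentration series; survival measured via cellular ATP.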
HttQ103 aggreg = inhibitors of mutant huntingtin aggregate formation in PC12 cells; actives 1.1% (n = 220,000); Potency, µM (series often up to 46.1 µM), without a hit: at the top dose activity change, negative = inhibition, actives largely listed as inhibitors; PC12 HttQ103-GFP aggregates, Acumen cytometry, 40 h; AID 1688; note: % is set by controls: 0 for no effect and ±100 for the full control effect; nearly all actives have a fitted effect of over 60% in size
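Aggregate formation scored by laser-scanning cytometer (488 excitation, 500–530 emission) in lysed PC12 cells expressing Q103-GFP after 100 nM tebufenozide induction; library tested in dose series, with ATPLite reagent added in the multiplex.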
* hit, by the source's call; [ ] = dose if it differs, or a comment. Calls come from the whole dose curve; as a rule, active = well fitted curve in the direction sought with a large enough effect; inconclusive = small, poorly fitted or top-dose-only effect, or another doubt; inactive = no such curve, though single readings can be large; an effect the other way counts as inactive or inconclusive. Potency is the fitted concentration of half-maximal effect.

What do the screens show for `CCOc1cc(/C=C2\C(=O)N(Cc3ccc(C)cc3)C(C)=C2C(=O)OC)ccc1O`?
Tau ThT inhib: 25µM*; Tau FP inhib: inconclusive; Tau fluor counter: inconclusive; HTT ATP protect: -48%; HttQ103 aggreg: inconclusive

How did C=CCN1C(C(=O)c2ccccc2)=C(OC(=O)COc2ccccc2)c2ccccc2S1(=O)=O do in these assays?
Tau ThT inhib: -14%; Tau FP inhib: -4%; Tau fluor counter: -10%; HTT ATP protect: 18%[10 µM]; HttQ103 aggreg: 13µM*

Results for CCOc1ccccc1NC(=O)Nc1cc2c(cc1N1CCCCC1)n(CC)c(=O)n2CC ?
Tau ThT inhib: inconclusive; Tau FP inhib: 1%; Tau fluor counter: -26%

What do the screens show for `O=C(N/N=C/c1ccc([N+](=O)[O-])s1)c1ccccc1`?
Tau ThT inhib: inconclusive; Tau FP inhib: 4%; Tau fluor counter: -19%; HTT ATP protect: -93%; HttQ103 aggreg: inconclusive

Results for CCCCSCCCNC(=O)c1c[nH]c2ccc(S(=O)(=O)Nc3cccc(OC)c3)cc2c1=O ?
Tau ThT inhib: 5%; Tau FP inhib: 2µM*; Tau fluor counter: inconclusive

How did CCc1ccc(-c2cc(C(=O)N/N=C/c3c[nH]c4ccccc34)[nH]n2)cc1 do in these assays?
Tau ThT inhib: inconclusive; Tau FP inhib: -6%; Tau fluor counter: 10µM*[quencher]; HTT ATP protect: -119%; HttQ103 aggreg: inconclusive

Results for COc1cc(O)c2c(O)c3c(c4c2c1[C@@]1(C4)C(C)=CCCC1(C)C)[C@H](O)[C@@]1(O)CC(=O)C(C(N)=O)=C(O)[C@]1(O)C3=O ?
HTT ATP protect: -6%[10 µM]

What do the screens show for `CC1(C)CC(=O)C(=CN2CCOCC2)C(=O)C1`?
Tau ThT inhib: 16µM*; Tau FP inhib: inconclusive; Tau fluor counter: -24%; HTT ATP protect: -25%; HttQ103 aggreg: 2%

How did CN(C)c1ccc(CNS(=O)(=O)c2ccc3[nH]c4c(c3c2)CCCCC4)cc1 do in these assays?
Tau ThT inhib: 4%; Tau FP inhib: 5%; Tau fluor counter: inconclusive

How did COc1ccc(N2CCN(CCCNC(=O)c3c(C)nn(-c4ccc(F)cc4)c3-n3cccc3)CC2)cc1 do in these assays?
Tau ThT inhib: inconclusive; Tau FP inhib: 4%; Tau fluor counter: -16%

What do the screens show for `COc1ccc(-c2cc3ccc(O)c(CN4CCCC4)c3oc2=O)cc1OC`?
Tau ThT inhib: inconclusive; Tau FP inhib: -5%; Tau fluor counter: -3%

How did Cc1cc(NS(=O)(=O)c2ccc(Nc3nc(-c4sc(N)nc4C)cs3)cc2)no1 do in these assays?
Tau ThT inhib: 20µM*; Tau FP inhib: inconclusive; Tau fluor counter: inconclusive; HTT ATP protect: 0%; HttQ103 aggreg: 3%

Results for Cn1c(=O)c2c(nc(N/N=C\c3ccccc3C(=O)O)n2C)n(C)c1=O ?
HTT ATP protect: -6%[10 µM]

How did CCN(CC)c1nc(-c2ccccn2)nc(-c2ccccc2)c1C#N do in these assays?
Tau ThT inhib: -17%; Tau FP inhib: 6%; Tau fluor counter: -9%; HTT ATP protect: -124%; HttQ103 aggreg: 5µM*

How did Cc1cccc(C)c1NC(=O)CN(C)S(=O)(=O)c1ccc2c(c1)n(C)c(=O)c(=O)n2C do in these assays?
Tau ThT inhib: 2%; Tau FP inhib: 1%; Tau fluor counter: 4%

Results for COC(=O)C1=C(C(=O)OC)SC2(S1)C(C(=O)OC)=C(C(=O)OC)SC1=C2c2cc(C)cc(C)c2NC1(C)C ?
Tau ThT inhib: 14µM*; Tau FP inhib: inconclusive; Tau fluor counter: inconclusive; HTT ATP protect: -5%; HttQ103 aggreg: 14%

Results for Oc1ccc(N=Nc2ccc3c(c2)OCO3)c2ccccc12 ?
Tau ThT inhib: 0.89µM*; Tau FP inhib: inconclusive; Tau fluor counter: -20%; HTT ATP protect: -55%[10 µM]; HttQ103 aggreg: -17%[9.22 µM]

How did C=CCn1c(SCC(=O)NCC2CCCO2)nc2scc(-c3ccco3)c2c1=O (stereo not given) do in these assays?
Tau ThT inhib: inconclusive; Tau FP inhib: -12%; Tau fluor counter: -5%; HTT ATP protect: -15%[10 µM]; HttQ103 aggreg: 4%
